# Measurements: PubChem BioAssay (NCATS)
# A number with no mark means an inactive call. Results filed as inconclusive are left out. A call without a number means that no potency is given here. Activity calls are given as the source filed them. Calls come from the whole dose curve; as a rule, active = well fitted curve in the direction sought with a large enough effect; inconclusive = small, poorly fitted or top-dose-only effect, or another doubt; inactive = no such curve, though single readings can be large; an effect the other way counts as inactive or inconclusive.
# Key:
# [1] = target: Glutathione peroxidase 1 (Homo sapiens) (UniProt P07203); experiment: Primary qHTS Assay for Inhibitors of Recombinant Selenoprotein Glutathione Peroxidase 1 (GPX1) (AID 1845191); note: nearly all actives have a fitted effect of over 65% in size
# Summary of the method: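 10 nM GPX1 + cpd, 30 min RT; start w/ 1 mM GSH, 0.5 mM cumene hydroperoxide, 0.5 mM NADPH, 100 nM GR, 0.01% BSA; buffer 50 mM Tris-HCl pH 7.5, 2 mM EDTA, 150 mM NaCl; Fl 340/450, 0 & 15 min.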
# [2] = target: Phospholipid hydroperoxide glutathione peroxidase GPX4 (Homo sapiens) (UniProt P36969); experiment: Primary qHTS Assay for Inhibitors of Recombinant Selenoprotein Glutathione Peroxidase 4 (GPX4) (AID 1845192); note: nearly all actives have a fitted effect of over 65% in size; for activity change, negative = inhibition: series mostly up to about 50 µM
# Summary of the method: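 NADPH consumption, followed by fluorescence at 340/450 nm between 0 and 15 min, reports GPX4 activity via coupled glutathione reductase (100 nM). Enzyme 200 nM was pre-exposed to compound 30 min; 0.5 mM cumene hydroperoxide and 1 mM GSH served as substrates.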
# [3] = target: Luciferin 4-monooxygenase (Photinus pyralis) (UniProt P08659); experiment: Primary firefly luciferase (FLuc) qHTS assay for identification of artifact compounds. (AID 1845220); note: nearly all actives have a fitted effect of over 60% in size; note: potency is the fitted concentration of half-maximal effect; for activity change, negative = inhibition: series mostly up to about 54 µM
# Summary of the method: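 Compounds sat 15 min at room temperature with 10 uM luciferin and 10 uM ATP (pH 7.6 Tris acetate). Firefly luciferase (10 nM final) was then added, and luminescence was read 5 min later. Data normalized to no-enzyme and DMSO controls were Hill-fitted.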
# [4] = Primary fluorescence-based thiol-reactive (MSTI) qHTS assay for identification of artifact compounds. (AID 1845221); note: nearly all actives have a fitted effect of over 65% in size; note: potency is the fitted concentration of half-maximal effect;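 for activity change, negative = thiol reactive: series mostly up to about 54 µM; thiol-reactive compounds lower the probe fluorescence signal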
# Summary of the method: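 Curve-fitted percent inhibition (4-parameter Hill) derived from fluorescence, Ex 525/Em 598 nm, scaled with Acetyl-MSTI and MSTI; 1 h incubation at room temperature.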
# [5] = test system: Nanoluciferase (engineered Oplophorus gracilirostris luciferase); experiment: Primary Nanoluciferase (NLuc) qHTS assay for identification of artifact compounds. (AID 1845222); note: series mostly up to about 54 µM
# Summary of the method: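 Luminescence from secreted NLuc (filtered, 1:55-diluted S16 cell medium) read 5 min after Nano-Glo substrate; compounds preincubated 15 min, RT. Hill fits of inhibition normalized to DMSO and no-enzyme.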
# [6] = Primary redox qHTS assay for identification of artifact compounds. (AID 1845223); note: potency is the fitted concentration of half-maximal effect
# Summary of the method: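 Amplex Red (25 uM) and HRP (250 mU/mL) in HBSS, with compounds for 15 min, then 250 uM DTT for 30 min, room temperature, dark. Fluorescence 525/598 nm read; normalized to DMSO and 10 uM DA3003; Hill fit.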
# Sequence of Glutathione peroxidase 1 (Homo sapiens) (P07203 whole entry, looked up): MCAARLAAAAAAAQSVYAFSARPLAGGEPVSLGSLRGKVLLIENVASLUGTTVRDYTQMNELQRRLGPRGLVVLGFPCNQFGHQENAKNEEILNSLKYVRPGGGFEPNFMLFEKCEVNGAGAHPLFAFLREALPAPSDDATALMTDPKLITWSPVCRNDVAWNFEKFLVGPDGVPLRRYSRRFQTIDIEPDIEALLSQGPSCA
# Sequence of Phospholipid hydroperoxide glutathione peroxidase GPX4 (Homo sapiens) (P36969 whole entry, looked up): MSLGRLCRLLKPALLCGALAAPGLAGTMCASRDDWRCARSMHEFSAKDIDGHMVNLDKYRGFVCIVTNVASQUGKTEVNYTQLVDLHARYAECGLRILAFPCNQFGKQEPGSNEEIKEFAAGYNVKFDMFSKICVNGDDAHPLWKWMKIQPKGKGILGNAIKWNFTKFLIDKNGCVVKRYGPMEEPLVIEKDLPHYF
Structure (SMILES),Potency [1],Potency [2],Potency [3],Potency [4],Potency [5],Potency [6],"activity change, negative = inhibition [3]","activity change, negative = thiol reactive [4]","activity, negative = inhibition [5]",redox activity (% of DA3003) [6]
CC1(C)CC[C@]2(C(=O)O)CC[C@]3(C)C(=CCC4[C@@]5(C)C[C@@H](O)[C@H](O)[C@@](C)(CO)C5[C@H](O)C[C@]43C)[C@@H]2C1 (stereo not given in full),inactive,inactive,inactive,inactive,inactive,inactive,–,–,–,–
CNc1nc(Cc2ccccc2)nc2c1CCNC[C@@H]2C,inactive,inactive,inactive,inactive,inactive,inactive,–,–,–,–
CCC/C=C1\OC(=O)C2=C1CCC(O)C2O (stereo not given),inactive,inactive,inactive,inactive,inactive,inactive,–,–,–,–
C[C@H]1[C@H](C)CC[C@]2(C(=O)O)CC[C@]3(C)C(=CCC4[C@@]5(C)C[C@@H](O)[C@H](O)C(C)(C)C5CC[C@]43C)[C@H]12 (stereo not given in full),inactive,inactive,inactive,inactive,inactive,inactive,–,–,–,–
Fc1cccc(CN(C2=NCCN2)c2c(Cl)cccc2Cl)c1,inactive,inactive,inactive,inactive,inactive,inactive,–,–,–,–
COc1ccc(CC(=O)NCc2ccccc2-c2ccccc2C(=O)NCCc2cccnc2)cc1,inactive,inactive,inactive,inactive,inactive,inactive,–,–,–,–
C/C=C1/[C@H](O[C@@H]2O[C@H](CO)[C@@H](O)[C@H](O)[C@H]2O)OC=C(C(=O)OC)[C@H]1CC(=O)OCCc1ccc(O)c(O)c1,inactive,inactive,inactive,2.07 µM (active),inactive,inactive,–,–,–,–
CCCNCCOc1ccc(NC(=O)c2c[nH]c3c2C(=O)CCC3)cc1F,inactive,inactive,inactive,inactive,inactive,inactive,–,–,–,–
CC(C)C1NC(=O)C(CC2(O)c3ccccc3N3C(=O)C(Cc4ccccc4)NC32)NC1=O (stereo not given),inactive,inactive,inactive,inactive,inactive,inactive,–,–,–,–
CC1=CCC[C@@H]2[C@@](C)(CCc3ccoc3)[C@H](C(=O)O)CC[C@@]12C,inactive,inactive,inactive,inactive,inactive,inactive,–,–,–,–
c1ccc2c(Nc3nnc(-c4ccncc4)s3)cccc2c1,inactive,inactive,7.57 µM (active),inactive,inactive,inactive,–,–,–,–
CC(C)c1c(NC(=O)Nc2ccc(Cl)cc2)c(=O)n(-c2ccccc2)n1C,inactive,inactive,inactive,inactive,inactive,inactive,–,–,–,–
C=CC1(C)C=C2CC[C@H]3[C@@](C)(C(=O)O)CCC[C@]3(C)C2CC1 (stereo not given in full),inactive,inactive,inactive,inactive,inactive,inactive,–,–,–,–
CN(C)C(=O)C(O)C(Cc1ccccc1)NC(=O)c1cc2cc(Cl)ccc2[nH]1 (stereo not given),inactive,inactive,inactive,inactive,inactive,inactive,–,–,–,–
CC1CCC2(NC1)OC1C(O)C3C4CCC5CC(O[C@@H]6O[C@H](CO)[C@@H](O)[C@H](O)[C@H]6O[C@@H]6O[C@@H](C)[C@H](O)[C@@H](O)[C@H]6O)CCC5(C)C4CCC3(C)C1C2C (stereo not given in full),inactive,inactive,inactive,inactive,inactive,inactive,–,–,–,–
CC(C)=CCc1c(O)cc2oc3cc(C)cc(O)c3c2c1C,inactive,inactive,12 µM (active),4.74 µM (active),inactive,inactive,–,–,–,–
COc1cc(CO)cc(OC)c1O[C@@H]1O[C@H](CO)[C@@H](O)[C@H](O)[C@H]1O,inactive,inactive,inactive,inactive,inactive,inactive,–,–,–,–
C[C@@H]1O[C@@H](O[C@H]2[C@@H]3C=CO[C@@H](O[C@@H]4O[C@H](CO)[C@@H](O)[C@H](O)[C@H]4O)[C@@H]3[C@@]3(CO)O[C@@H]23)[C@H](O)[C@H](OC(=O)/C=C/c2ccc(O)cc2)[C@H]1OC(=O)/C=C/c1ccc(O)cc1,inactive,inactive,inactive,inactive,inactive,inactive,–,–,–,–
CCN(CCN(C)C)C(=O)CNCc1cc(C(N)=O)ccn1,inactive,inactive,inactive,inactive,inactive,inactive,–,–,–,–
C/C=C(/C)C(=O)OC1CC(C)(C)CC2C3=CCC4C5(C)CCC(OC6OC(C)C(OC7OC(C(=O)O)C(O)C(OC8OC(CO)C(O)C(O)C8OC8OC(CO)C(O)C(O)C8O)C7O)C(O)C6O)C(C)(C)C5CCC4(C)C3(C)C(OC(=O)/C=C/C=C/C=C/CCC)C(OC(C)=O)C12CO (stereo not given),inactive,inactive,–,–,–,–,1.89% [at 11.6 µM],260% [at 11.5 µM],-1.65% [at 11.6 µM],13.7% [at 11.5 µM]

Structure (SMILES),Potency [1],Potency [2],Potency [3],Potency [4],Potency [5],Potency [6],"activity change, negative = inhibition [3]","activity change, negative = thiol reactive [4]","activity, negative = inhibition [5]",redox activity (% of DA3003) [6]
NC[C@H]1CCC[C@@H](CNC(=O)[C@@H](Cc2c[nH]c3ccccc23)NC(=O)N2CCC3(C=Cc4ccccc43)CC2)C1,inactive,inactive,inactive,inactive,inactive,inactive,–,–,–,–
CC(=O)/C=C/C1C(C)CC(O[C@@H]2O[C@H](CO)[C@@H](O)[C@H](O)[C@H]2O)CC1(C)C (stereo not given in full),inactive,inactive,inactive,14.7 µM (active),inactive,inactive,–,–,–,–
C=C1C(OC(C)=O)[C@@]23CCC4[C@](C)(C(=O)O)CCC[C@@]4(C)[C@]2(O)CC[C@H]1C3 (stereo not given in full),inactive,inactive,inactive,inactive,inactive,inactive,–,–,–,–
C[C@@H]1O[C@@H](O[C@H]2[C@H](Oc3cc(O)c(C(=O)CCc4ccc(O)cc4)c(O)c3)O[C@H](CO)[C@@H](O)[C@@H]2O)[C@H](O)[C@H](O)[C@H]1O,inactive,inactive,inactive,inactive,inactive,10.6 µM (active),–,–,–,–
CC(=O)NC1CC(=O)C23C(=O)NC(Cc4c[nH]c5ccccc45)C2C(C)=C(C)C(O)C3/C=C/CC(C)/C=C(/C)C(O)C1O (stereo not given),inactive,inactive,inactive,inactive,inactive,inactive,–,–,–,–
COc1ccc(-n2c(=O)[nH]c3cc(C(=O)NCc4ccc(Cl)cc4)sc3c2=O)nc1OC,inactive,inactive,inactive,inactive,inactive,inactive,–,–,–,–
CC(NC(=O)[C@H](Cc1ccccc1)NC(=O)OCc1ccccc1)C(=O)CF (stereo not given in full),inactive,inactive,inactive,inactive,inactive,inactive,–,–,–,–
COC(=O)/C=C/c1ccc(O[C@@H]2O[C@H](CO)[C@@H](O)[C@H](O)[C@H]2O)cc1,inactive,inactive,inactive,inactive,inactive,inactive,–,–,–,–
CC1=C2CC(=O)C(C)CC/C=C(\C)CC2OC1=O (stereo not given),inactive,inactive,inactive,inactive,inactive,inactive,–,–,–,–
CC(CCc1ccc(O)cc1)O[C@@H]1O[C@H](CO[C@@H]2OC(CO)[C@H](O)[C@H]2O)[C@@H](O)[C@H](O)[C@H]1O (stereo not given in full),inactive,inactive,inactive,inactive,inactive,inactive,–,–,–,–
CC1OC(O[C@@H]2[C@@H](O)[C@H](OC(=O)[C@]34CCC(C)(C)C[C@H]3C3=CCC5[C@@]6(C)CC[C@H](O[C@@H]7O[C@H](C(=O)O)[C@@H](O)[C@H](O[C@@H]8OC[C@@H](O)[C@H](O)[C@H]8O)[C@H]7O[C@@H]7O[C@H](CO)[C@H](O)[C@H](O)[C@H]7O)[C@@](C)(C=O)C6CC[C@@]5(C)[C@]3(C)C[C@H]4O)O[C@H](C)[C@@H]2OC2OC(C)C(OC3OCC(O)C(O)C3O)C(O)C2O)C(O)C(O)C1O (stereo not given in full),inactive,inactive,–,–,–,–,1.64% [at 11.6 µM],288% [at 11.5 µM],2.13% [at 11.6 µM],19.3% [at 11.5 µM]
Cc1cccc(NC(=O)CN2CCC(c3ccccn3)CC2)c1,inactive,inactive,inactive,inactive,inactive,inactive,–,–,–,–
CC(=O)OC1C(CO)OC(O[C@H]2[C@H](OC(=O)[C@]34CCC(C)(C)C[C@H]3C3=CCC5[C@@]6(C)CC[C@H](O[C@@H]7O[C@H](C(=O)O)[C@@H](O)[C@H](O[C@@H]8OC[C@@H](O)[C@H](O)[C@H]8O)[C@H]7O[C@@H]7O[C@H](CO)[C@H](O)[C@H](O)[C@H]7O)[C@@](C)(C=O)C6CC[C@@]5(C)[C@]3(C)C[C@H]4O)O[C@H](C)[C@H](OC3OC(C)C(OC4OCC(O)C(O)C4O)C(O)C3O)[C@@H]2O)C(O)C1O (stereo not given in full),inactive,inactive,–,–,–,–,2.42% [at 11.6 µM],290% [at 11.5 µM],1.69% [at 11.6 µM],3.62% [at 11.5 µM]
NC(=O)NCCCC(NC(=O)Cc1ccccc1)C(=O)O (stereo not given),inactive,inactive,inactive,inactive,inactive,inactive,–,–,–,–
COc1cc(C2Oc3c(OC)cc(/C=C/C(=O)OC4CC(O)(C(=O)O)CC(O)C4O)cc3C2CO)ccc1O (stereo not given),inactive,inactive,inactive,inactive,inactive,inactive,–,–,–,–
C=C1C2(C)CC3C4(C)OC(C5OC56C4=CC(=O)OC6(C)C)C3(C)C13C(=O)OC(C)C3(O)C2=O (stereo not given),inactive,inactive,inactive,inactive,inactive,inactive,–,–,–,–
N#CN1CCC[C@@H](n2nc(-c3ccc(Oc4ccc(F)cc4F)cc3)c(C(N)=O)c2N)C1,inactive,inactive,inactive,inactive,inactive,inactive,–,–,–,–
C=C1CC[C@@H]2[C@@](C)(CO[C@@H]3O[C@H](CO)[C@@H](O)[C@H](O)[C@H]3O)[C@H](O)CC[C@@]2(C)[C@@H]1CC/C(C)=C/CO[C@@H]1O[C@H](CO)[C@@H](O)[C@H](O)[C@H]1O,inactive,inactive,inactive,inactive,inactive,inactive,–,–,–,–
COc1cc(O)cc(C)c1C(=O)O[C@H]1[C@@H](O)[C@@H](n2ccc(=O)[nH]c2=O)O[C@@H]1CO,inactive,inactive,inactive,inactive,inactive,inactive,–,–,–,–
Cc1ccc2nc(NC(=O)CSc3nc4c(c(=O)n3-c3ccc(F)cc3)SCC4)sc2c1,inactive,inactive,inactive,inactive,inactive,inactive,–,–,–,–
